bovine MsrA act: activates bovine MsrA enzyme; activation, % at 10.6 µM; purified bovine MsrA, absorbance read-out; 360,000 tested, 0.3% active; AID 602163; in the data active means activation above about 7.5%;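 further: 0% = vehicle and 100% = reference activator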
MsrA inhibitor: bovine MsrA inhibition. purified bovine MsrA, absorbance read-out. inhibition, % at 15.5 µM. 360,000 tested, 0.75% active. AID 651718; in the data active means inhibition above about 4.5%;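 further: 0% = vehicle wells with enzyme and 100% = reference inhibitor wells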
HGIII-sPLA2 inh: Inhibits HGIII-sPLA2 liposome hydrolysis, primary screen. QFRET BODIPY PC-A2 liposome hydrolysis, fluorescence. inhibition, % at 12.2 µM. 370,000 tested, 0.56% active. Q9NZ20;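 active means inhibition above mean plus 3 SD of compounds lying within the high and low control bounds, cut at about 19% in these data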;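 further: 0% = median of test compound wells and 100% = no enzyme DMSO wells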
Target sequence (Q9NZ20 whole entry, looked up): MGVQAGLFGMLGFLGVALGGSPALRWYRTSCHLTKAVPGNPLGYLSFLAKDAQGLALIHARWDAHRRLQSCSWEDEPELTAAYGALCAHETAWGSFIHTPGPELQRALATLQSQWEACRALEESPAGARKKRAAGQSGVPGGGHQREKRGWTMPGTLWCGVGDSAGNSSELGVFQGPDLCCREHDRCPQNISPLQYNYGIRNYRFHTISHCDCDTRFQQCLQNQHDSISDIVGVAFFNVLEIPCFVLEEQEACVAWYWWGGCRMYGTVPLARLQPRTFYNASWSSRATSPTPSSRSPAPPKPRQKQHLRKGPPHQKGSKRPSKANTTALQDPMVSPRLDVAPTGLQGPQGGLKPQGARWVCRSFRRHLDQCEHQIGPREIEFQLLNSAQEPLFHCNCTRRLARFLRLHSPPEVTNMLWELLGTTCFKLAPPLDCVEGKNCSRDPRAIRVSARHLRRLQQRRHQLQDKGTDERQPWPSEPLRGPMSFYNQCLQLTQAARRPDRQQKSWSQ
PG9 binder: PG9 antibody binding by small molecule. TR-FRET gp120-PG9 antibody binding. inhibition, % at 6.7 µM. 360,000 tested, 0.43% active. AID 624416; in the data active means inhibition above about 8.5%
rCAG binder: binds r(CAG) RNA repeats; 370,000 tested, 1.3% active; inhibition, % at 3 µM; r(CAG) RNA repeat, TO-PRO-1 dye displacement fluorescence; AID 651821;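 active means inhibition above the plate cutoff, the mean of all test compounds on that plate plus 3 SD, cut at about 35% in these data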;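 further: 0% = DMSO alone and 100% = 100 µM mitoxantrone as full dye displacement; higher means more dye released from RNA so lower well fluorescence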
rCAG bind conf: r(CAG) RNA repeat binding, confirmation | shares compounds with rCAG binder | TO-PRO-1 dye displacement fluorescence | inhibition, % at 3 µM | 4,300 tested, 70% active | AID 652065;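 active means inhibition above a per-plate cutoff, the mean inhibition of sample wells plus 3 SD, cut at about 35% in these data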;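 further: loss of TO-PRO-1 fluorescence as compound displaces dye from 1x1 AA loop RNA; 0% = DMSO only wells and 100% = 100 µM mitoxantrone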
DNA CAG counter: counter-screen for rCAG RNA binders: DNA CAG dye complex inhibitors | shares compounds with rCAG binder | d(CAG) DNA oligo TO-PRO-1 dye displacement, fluorescence | inhibition, % at 3 µM | 4,300 tested, 94% active;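 active means inhibition above its plate's cutoff, the mean test-well inhibition plus 3 SD, cut at about 4.8% in these data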;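 further: 0% = DNA dye mix with DMSO and 100% = 100 µM mitoxantrone; hits displace the dye from DNA and so lower well fluorescence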
DNA CAG DR: disrupts DNA CAG TO-PRO-1 complex in dose response; 250 tested, 20% active; shares compounds with rCAG binder; IC50, µM; DNA CAG/GTC duplex TO-PRO-1 dye displacement fluorescence; in the data active means IC50 below about 10 µM
Active calls of the source: *; i = inactive; . = no result given. Rows were chosen to be rich in hits. Some 3.2% of all compounds tested hit in one or more screens of this group.

SMILES	bovine MsrA act	MsrA inhibitor	HGIII-sPLA2 inh	PG9 binder	rCAG binder	rCAG bind conf	DNA CAG counter	others
Cc1ccc(NC(=S)N(Cc2ccc(Cl)cc2)Cc2ccc(C(=O)O)cc2)cc1Cl	-5.0	1.0	-49.8	-1.1	76.2*	69.5*	28.5*	DNA CAG DR=i
COc1ccc(CNC(=O)O[C@H]2CC[C@@]34CCCN3C(=O)CCC[C@H]4C2)cc1	.	.	1.2	.	.	.	.
Cc1cc(NS(=O)(=O)c2ccc(NC(=O)CSc3nnc(-c4ccco4)n3-c3ccc(Cl)cc3)cc2)nc(C)n1	.	.	-32.0	.	45.9*	33.3	12.2*
Cc1ccc(S(=O)(=O)Nc2nc3ccccc3nc2NCc2ccco2)cc1C	-7.6	1.1	-42.6	-0.3	47.0*	52.7*	19.5*
Cc1sc(-n2c(C)cc(/C=C3\SC(=S)NC3=O)c2C)c(C#N)c1C	-14.2	0.0	1.4	-0.3	69.3*	75.8*	34.7*
COc1ccc(-c2nc(/C=C3\C(C)=Nc4ccccc43)c(O)o2)cc1	-5.8	1.4	-9.3	-1.4	51.5*	34.8*	20.1*
O=C(OCc1cn(Cc2ccccc2C(F)(F)F)nn1)N1CCOCC1	.	.	1.3	.	-0.2	.	.
OC(c1cc(F)cc(Cl)c1)c1ncc(-c2ccc(Cl)cc2)[nH]1 (stereo not given)	3.1	0.8	-5.2	0.3	3.0	.	.
COC(=O)[C@]12C[C@H](CC(=O)NCCCCc3ccccc3)C(=O)N(CCc3ccc(OC)c(OC)c3)C1=C[C@H](COCc1ccccc1)O[C@@H]2C	.	.	-11.3	.	7.8	.	.
Cc1ccc(-c2cc(C(=O)NN=Cc3sccc3C)[nH]n2)cc1C	.	.	-13.6	.	12.8	.	.
Cc1c(C(=O)Nc2nc(-c3ccccn3)cs2)oc2ccccc12	-4.6	.	.	.	.	.	.
Cc1[nH]c2ccccc2c1/C=N/NC(=O)c1cccc(S(=O)(=O)Nc2cccc(C(F)(F)F)c2)c1	-5.8	1.8	-37.2	-0.4	65.4*	67.7*	27.5*
CCOc1ccc(NS(=O)(=O)c2ccc(Cl)c(N=Nc3c(O)[nH]c(=S)[nH]c3=O)c2)cc1Br	0.0	-0.4	-11.1	-1.5	92.5*	92.5*	66.5*
COc1ccc(S(=O)(=O)N(C(=O)C(C)C)c2ccc3oc(=O)sc3c2)cc1	6.6	2.0	-27.1	-0.9	29.3	.	.
COCCN=c1scc(-c2cccs2)n1/N=C/c1ccc(O)c(O)c1O	-4.9	2.7	41.5*	-3.2	47.6*	62.4*	30.4*	DNA CAG DR=9.17*
COCCN1Cc2cc(C(=O)OC)c3c(c2C1=O)c1cc(F)ccc1n3C(=O)c1ccccc1	.	0.2	-4.5	-1.4	7.2	.	.
N#Cc1cccc(Cn2ccc3ccc(-c4ccc5ccn(Cc6ccccc6)c5c4)cc32)c1	.	.	13.2	.	20.2	.	.
CCOc1ccc(-n2c(SCC(=O)Nc3ccc(S(=O)(=O)Nc4cc(C)nc(C)n4)cc3)nnc2-c2ccco2)cc1	.	.	-35.5	.	40.4*	39.7*	13.9*
CC(=O)NNc1cc(C)nc(N)n1	-3.2	-1.1	-2.9	-0.7	65.9*	3.3	1.4
C[C@H](CO)N1C[C@H](C)[C@@H](CN(C)C(=O)CN2CCOCC2)Oc2ncc(-c3cncnc3)cc2C1=O	-7.1	1.2	14.2	-0.1	0.5	.	.
CC(=O)Nc1sc2c(c1C#N)CCC(C)C2 (stereo not given)	-3.9	1.8	10.6	-0.2	2.4	.	.
c1ccc2c(c1)N=C(N1CCN(Cc3ccc4c(c3)OCO4)CC1)c1ccccc1S2	.	.	-7.0	.	4.9	.	.
COc1ccc(-c2ccc(C(=O)Nc3cccc(F)c3)c3occc23)c(C)c1	0.0	0.5	3.9	-2.5	5.8	.	.
CC1(C)Cc2c(sc(NC(=S)NC(=O)c3ccccc3)c2C(=O)O)CO1	-2.3	1.3	7.4	0.7	17.4	.	.
COc1ccc(/C=C(\C#N)C(=O)OCC(=O)NCc2ccccc2)cc1	-2.6	-0.3	2.3	-2.5	2.5	.	.
SMILES	bovine MsrA act	MsrA inhibitor	HGIII-sPLA2 inh	PG9 binder	rCAG binder	rCAG bind conf	DNA CAG counter	others
CCCOc1cccc(C2/C(=C(/O)c3ccc(OC)cc3)C(=O)C(=O)N2CCN(C)C)c1 (stereo not given)	-9.2	3.2	-0.2	2.2	2.4	.	.
COc1ccc(Cl)cc1C(=O)NCCc1ccc(S(=O)(=O)NC(=O)NC2CCCCC2)cc1	-6.1	0.3	-28.4	0.6	40.9*	31.0	8.0*
O=C(Nc1ccc2ccccc2c1)c1ccc(NS(=O)(=O)c2ccc(Br)s2)cc1	-2.7	-0.2	-108.6	-0.8	71.1*	87.5*	57.2*
O=[N+]([O-])c1ccccc1S(=O)(=O)Nc1cccc(-c2ccc(N3CCCC3)nn2)c1	-1.2	2.0	-11.0	-1.8	36.4*	32.9	9.6*
O=C(Nc1cccc(S(=O)(=O)NC2=NCCC2)c1)c1cc(-c2ccco2)nc2ccccc12	-2.8	2.4	-2.1	-0.4	40.6*	43.0*	25.2*
O=C(O)CC(NC(=O)C1c2ccccc2Oc2ccccc21)c1ccc(Cl)cc1 (stereo not given)	4.6	1.1	-10.3	2.7	39.1*	26.4	3.5
Cc1cc(NS(=O)(=O)c2ccc(NC(=O)c3ccc(Cl)nc3)cc2)nc(C)n1	-11.2	0.6	13.7	-2.5	-1.7	.	.
NC(CCc1ccccc1)c1csc(NC(=O)Nc2cccc(C(F)(F)F)c2)n1 (stereo not given)	-5.1	0.1	16.1	-0.1	39.8*	21.6	2.6
Cc1ccc(-c2cc(-c3nnc(SCC(=O)Nc4ccccc4-c4ccccc4)n3N)[nH]n2)cc1	.	.	-30.2	.	6.7	.	.
COc1ccccc1NC(=O)OC1CCC12CCCCC2 (stereo not given)	.	.	8.8	.	2.0	.	.
Cc1sc2c(c1C)C(O)=C(C(=O)Nc1ccccc1)S(=O)(=O)N2C	-5.4	2.3	-12.6	-2.1	42.7*	27.4	6.9*
C=C1c2cccc(O)c2C(=O)C2C(=O)[C@]3(O)C(=O)C(C(N)=O)C(=O)[C@@H](N(C)C)[C@@H]3[C@@H](O)[C@H]12 (stereo not given in full)	-11.7	2.0	2.1	-0.1	84.9*	28.0	10.4*
COC(=O)[C@@H]1[C@H](O[Si](C)(C)C(C)(C)C)C2OC2C[C@H]1S(=O)(=O)c1ccccc1 (stereo not given in full)	.	.	-3.9	.	.	.	.
Cc1c(CCC(=O)N[C@@H](C)C(=O)O)c(=O)oc2c(C)c3oc4c(c3cc12)CCCC4	-5.3	0.7	-14.8	0.8	43.2*	39.5*	8.8*
O=C1N/C(=N/S(=O)(=O)Cc2ccccc2)S/C1=C/c1ccc2c(c1)OCO2	-11.8	1.3	-35.4	-1.6	66.3*	56.4*	19.0*

Screening results: PubChem BioAssay, The Scripps Research Institute Molecular Screening Center
